A number with no mark means an inactive call. For part of these data: Entries with a potency or affinity are not part of this list. Activity calls are given as the source filed them. Unless noted, no rule for the calls is given here.
Tests used:
[1] = antimalarial activity against Dd2 strain (AID 2302;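 active = growth inhibition above 50% at the single 2 µM test dose, taken to imply half-maximal potency below 2 µM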;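 also: 0% = DMSO untreated growth and 100% = chloroquine plus artemisinin killed control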); conditions: P. falciparum Dd2 in RBCs, LDH growth readout, 72 h; at 2 µM; active compounds read high
[2] = human hepatoma cell viability loss – ATP luminescence, cytotoxicity control for P. falciparum antimalarial project, primary screen (AID 2303;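 active = inhibition above 50%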;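 also: 0% = DMSO wells and 100% = digitonin-killed cells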); conditions: HepG2 viability, 24-48 h, at 10 µM, active compounds read high
[3] = biological target: L-lactate dehydrogenase (Plasmodium falciparum (isolate CDC / Honduras)) (UniProt Q27743); experiment: PfLDH activity inhibition – cell lysate, 3D7 strain, counter-screen for P. falciparum growth inhibition project (AID 2304);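 also: 0% = vehicle and 100% = reference inhibitor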; conditions: P. falciparum 3D7 crude extract, LDH APAD/NBT absorbance; at 2 µM; active compounds read high
L-lactate dehydrogenase (Plasmodium falciparum (isolate CDC / Honduras)), sequence (Q27743 whole entry, looked up): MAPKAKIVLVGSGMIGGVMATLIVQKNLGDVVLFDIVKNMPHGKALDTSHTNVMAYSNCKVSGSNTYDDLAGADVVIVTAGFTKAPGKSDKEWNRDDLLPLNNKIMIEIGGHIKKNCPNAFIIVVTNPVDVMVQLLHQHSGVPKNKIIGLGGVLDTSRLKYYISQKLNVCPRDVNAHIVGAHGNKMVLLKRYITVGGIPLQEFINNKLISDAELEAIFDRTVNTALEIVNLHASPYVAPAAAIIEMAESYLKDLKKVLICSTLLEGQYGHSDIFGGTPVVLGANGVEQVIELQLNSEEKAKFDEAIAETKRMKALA

[4] = inhibition of 3D7 malaria parasite growth – strain 3D7 (AID 2306);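 also: 0% = DMSO wells and 100% = chloroquine plus artemisinin control wells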; conditions: P. falciparum 3D7 erythrocytic growth, LDH absorbance, 72 h; at 2 µM; active compounds read high
[5] = biological target: Calcium-dependent protein kinase 1 (Plasmodium falciparum (isolate 3D7)) (UniProt P62344); experiment: PfCDPK1 kinase inhibitors, biochemical, TCAMS library (AID 1159585; cut-off not given, nearly all actives have IC50 up to about 0.98 µM;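 also: inhibitors leave more ATP so luminescence rises with inhibition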); conditions: recombinant PfCDPK1, Kinase-Glo ATP depletion luminescence
Calcium-dependent protein kinase 1 (Plasmodium falciparum (isolate 3D7)), sequence (P62344 whole entry, looked up): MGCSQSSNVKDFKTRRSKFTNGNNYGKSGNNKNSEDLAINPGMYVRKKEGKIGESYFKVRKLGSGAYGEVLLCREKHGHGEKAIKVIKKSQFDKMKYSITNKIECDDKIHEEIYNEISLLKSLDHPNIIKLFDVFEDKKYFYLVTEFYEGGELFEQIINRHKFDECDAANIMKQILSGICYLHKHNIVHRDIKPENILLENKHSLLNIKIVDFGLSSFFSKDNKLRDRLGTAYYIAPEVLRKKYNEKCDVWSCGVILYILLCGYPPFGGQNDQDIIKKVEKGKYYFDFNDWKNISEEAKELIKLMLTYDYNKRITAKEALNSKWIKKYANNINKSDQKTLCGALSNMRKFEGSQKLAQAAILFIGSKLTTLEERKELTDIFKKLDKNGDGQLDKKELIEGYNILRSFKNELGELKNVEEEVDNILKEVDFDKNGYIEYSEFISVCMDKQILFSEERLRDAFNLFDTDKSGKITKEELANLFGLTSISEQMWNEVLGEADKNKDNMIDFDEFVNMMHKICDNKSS

[6] = biological target: Plasmodium falciparum protein kinase 6 (PK6, PF3D7_1337100) (UniProt Q8IDW1); experiment: PfPK6 kinase inhibitors, biochemical, TCAMS library (AID 1159586); conditions: recombinant PfPK6, Kinase-Glo ATP depletion luminescence
Plasmodium falciparum protein kinase 6 (PK6, PF3D7_1337100), sequence (Q8IDW1 1-305): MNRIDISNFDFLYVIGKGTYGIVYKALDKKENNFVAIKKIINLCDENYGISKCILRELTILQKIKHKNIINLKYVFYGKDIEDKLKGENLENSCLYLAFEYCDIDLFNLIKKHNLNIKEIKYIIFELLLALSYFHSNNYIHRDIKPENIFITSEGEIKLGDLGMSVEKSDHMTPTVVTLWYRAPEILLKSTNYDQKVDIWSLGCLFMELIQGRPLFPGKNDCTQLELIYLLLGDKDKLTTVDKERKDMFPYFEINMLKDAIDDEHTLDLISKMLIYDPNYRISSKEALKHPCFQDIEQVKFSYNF

[7] = biological target: Protein kinase 7 (PK7), Plasmodium falciparum 3D7 (PF3D7_0213400) (UniProt Q7YTF7); experiment: inhibition of Plasmodium PK7 catalytic activity – biochemical, TCAMS antimalarial set, Kinase-Glo luminescence (AID 1159587); conditions: recombinant PfPK7, Kinase-Glo ATP depletion luminescence
Protein kinase 7 (PK7), Plasmodium falciparum 3D7 (PF3D7_0213400), sequence (Q7YTF7 1-343): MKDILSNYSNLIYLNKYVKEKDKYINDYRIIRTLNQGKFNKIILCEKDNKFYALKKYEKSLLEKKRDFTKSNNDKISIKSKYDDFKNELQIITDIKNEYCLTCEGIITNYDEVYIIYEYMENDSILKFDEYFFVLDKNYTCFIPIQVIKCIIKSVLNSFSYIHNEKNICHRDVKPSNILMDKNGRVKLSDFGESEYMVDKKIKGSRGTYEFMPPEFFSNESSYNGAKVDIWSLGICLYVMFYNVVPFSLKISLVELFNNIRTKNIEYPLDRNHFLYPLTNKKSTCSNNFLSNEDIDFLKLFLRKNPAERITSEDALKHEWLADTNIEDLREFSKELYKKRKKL

[8] = biological target: Calcium-dependent protein kinase 4 (Plasmodium falciparum (isolate 3D7)) (UniProt Q8IBS5); experiment: PfCDPK4 kinase inhibitors, biochemical, TCAMS library (AID 1159588; cut-off not given, nearly all actives have IC50 up to about 0.91 µM); conditions: recombinant PfCDPK4, Kinase-Glo ATP depletion luminescence
Calcium-dependent protein kinase 4 (Plasmodium falciparum (isolate 3D7)), sequence (Q8IBS5 whole entry, looked up): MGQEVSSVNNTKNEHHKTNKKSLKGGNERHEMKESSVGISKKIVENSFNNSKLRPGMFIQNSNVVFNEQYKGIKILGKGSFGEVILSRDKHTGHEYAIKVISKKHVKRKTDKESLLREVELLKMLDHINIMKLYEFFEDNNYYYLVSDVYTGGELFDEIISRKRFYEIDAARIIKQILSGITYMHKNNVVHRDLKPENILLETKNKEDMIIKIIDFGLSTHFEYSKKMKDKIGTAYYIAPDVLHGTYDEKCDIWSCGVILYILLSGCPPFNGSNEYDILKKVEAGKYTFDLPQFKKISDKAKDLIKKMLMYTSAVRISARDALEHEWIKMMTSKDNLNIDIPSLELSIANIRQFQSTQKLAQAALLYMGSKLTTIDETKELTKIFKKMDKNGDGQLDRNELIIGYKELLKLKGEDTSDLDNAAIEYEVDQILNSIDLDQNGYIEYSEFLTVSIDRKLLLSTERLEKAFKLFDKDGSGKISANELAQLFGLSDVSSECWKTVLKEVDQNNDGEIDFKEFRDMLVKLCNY

Row | SMILES | growth inhibition [1] | inhibition [2] | inhibition [3] [%] | growth inhibition [4] | outcome [5] | outcome [6] | outcome [7] | outcome [8]
1 | O=C(Nc1ccc(-c2ccc(-c3nc4ccccc4[nH]3)s2)cc1)c1ccncc1 | 95% (active) | 21% | -5 | 94% (active) | inactive | inactive | inactive | inactive
2 | CCCCc1ccc(S(=O)(=O)Nc2ccc3c(c2)CCN(Cc2c[nH]c4cnccc24)CC3)cc1 | 12% | 41% | -5 | 99% (active) | inactive | inactive | inactive | inactive
3 | COc1ccc(Nc2cc(C)c3cc(NC(=O)c4ccncc4)ccc3n2)cc1 | 26% | 0% | 2 | 98% (active) | inactive | inactive | inactive | inactive
4 | CCCC(CCC)n1ccc2c3c(N)nc(N)nc3ccc21 | 97% (active) | 66% (active) | -2 | 98% (active) | inactive | inactive | inactive | inactive
5 | CC(=O)Nc1ccc(CN2CCCN(c3cc(NC(=O)c4cccc(C)c4)ccn3)CC2)cc1 | 10% | -2% | -1 | 92% (active) | inactive | inactive | inactive | inactive
6 | Cc1cc(NN=Cc2cccc([N+](=O)[O-])c2)c2cc(F)ccc2n1 | 99% (active) | 3% | -5 | 102% (active) | inactive | inactive | inactive | inactive
7 | Cc1cc(NN=Cc2cccc(Cl)c2)c2ccccc2n1 | 100% (active) | 22% | 0 | 100% (active) | inactive | inactive | inactive | inactive
8 | CC(C)(C)c1ccc(CN2CCC(CNC(=O)c3cc(-c4ccccc4Cl)cs3)C2)cc1 (stereo not drawn) | 56% (active) | 33% | 1 | 101% (active) | inactive | inactive | inactive | inactive
9 | O=C(Nc1cccc(C(F)(F)F)c1)c1ccc(S(=O)(=O)NC2CCN(CC3CCCCC3)C2)cc1 (stereo not drawn) | -3% | 16% | -4 | 92% (active) | inactive | inactive | inactive | inactive
10 | CCC1CCCCN1S(=O)(=O)c1ccc(NC(=O)c2cc(C)on2)cc1 (stereo not drawn) | 53% (active) | 0% | 0 | 86% (active) | inactive | inactive | inactive | inactive
11 | CC(=O)Nc1ccc(OCCCCN(Cc2ccccc2C(F)(F)F)c2ccc(C(F)(F)F)c(C#N)c2)c(Cl)c1 | 96% (active) | 14% | -1 | 96% (active) | inactive | inactive | inactive | inactive
12 | CN1CCN(c2ccc3nccc(CCN4CCC(NCc5ccc6c(n5)NC(=O)CO6)CC4)c3n2)CC1 | 3% | 9% | -1 | 97% (active) | inactive | inactive | inactive | inactive
13 | Cc1ccc(Cn2cnc3cc(C(=O)Nc4ccc(-c5ccc(CN(C)C)cc5)cc4)ccc3c2=O)o1 | 12% | 43% | -1 | 82% (active) | inactive | inactive | inactive | inactive
14 | Cc1ccc2[nH]c(C)c(Br)c(=O)c2c1 | 84% (active) | -4% | -5 | 95% (active) | inactive | inactive | inactive | inactive
15 | Cc1cccc2[nH]c(-c3ccc(-c4cccc(CNCCNC(=O)c5ccnn5C)c4)cc3)nc12 | 92% (active) | 17% | -4 | 100% (active) | inactive | inactive | inactive | inactive
16 | Cc1[nH]c(C)c(-c2ccc(C(=O)c3ccccc3)cc2)c(=O)c1Br | 96% (active) | -10% | 1 | 95% (active) | inactive | inactive | inactive | inactive
17 | O=C(Nc1cccc2ccccc12)N1CCC(NS(=O)(=O)c2cccc(C(F)(F)F)c2)CC1 | 1% | -5% | -1 | 95% (active) | inactive | inactive | inactive | inactive
18 | CN1CCc2ccc(NC(=O)Nc3cccc([N+](=O)[O-])c3)cc2C1 | 3% | -5% | 0 | 87% (active) | inactive | inactive | inactive | inactive

Row | SMILES | growth inhibition [1] | inhibition [2] | inhibition [3] [%] | growth inhibition [4] | outcome [5] | outcome [6] | outcome [7] | outcome [8]
19 | COc1cc(C(=O)N2CCOC(CCN3CC[C@@H]4c5ccccc5C[C@@H]43)(c3ccc(Cl)c(Cl)c3)C2)cc(OC)c1OC (stereo partly drawn) | 82% (active) | 32% | 1 | 88% (active) | inactive | inactive | inactive | inactive
20 | COc1cc(OC)cc(-c2nn(-c3ccc([N+](=O)[O-])cc3C#N)c(=S)n2CC2CCCO2)c1 (stereo not drawn) | 75% (active) | 9% | 0 | 98% (active) | inactive | inactive | inactive | inactive
21 | C=CCN(c1ccc(OC)cc1)S(=O)(=O)c1ccc(Cl)c(C(=O)Nc2cccc(C#N)c2)c1 | 73% (active) | 6% | 6 | 96% (active) | inactive | inactive | inactive | inactive
22 | O=C(Nc1cccc(CN2CCCN(Cc3ccc(O)cc3)CC2)c1)c1cccc(C(F)(F)F)c1 | 71% (active) | 9% | 3 | 101% (active) | inactive | inactive | inactive | inactive
23 | COc1ccc(N2CCN(CCCCNC(=O)c3ccc(NC(=O)c4ccc(OC(F)(F)F)cc4)cc3)CC2)c(OC)c1 | 90% (active) | 36% | 5 | 101% (active) | inactive | inactive | inactive | inactive
24 | COc1cccc(NC(=O)c2cc([N+](=O)[O-])ccc2NC(=O)CN2CCc3ccccc3C2)c1 | 37% | 5% | -1 | 100% (active) | inactive | inactive | inactive | inactive
25 | COCCNC(=O)C(CNC(=O)c1ccc2c(c1)OCO2)NC(=O)c1ccc(-c2ccccc2)cc1 (stereo not drawn) | 3% | 14% | 1 | 90% (active) | inactive | inactive | inactive | inactive
26 | CCN(CC)S(=O)(=O)c1ccc(C(C)NC(=O)c2ccccc2COc2ccccc2)cc1 (stereo not drawn) | 89% (active) | -3% | 4 | 100% (active) | inactive | inactive | inactive | inactive
27 | O=C(Nc1nc2cc(S(=O)(=O)NCc3ccc(Cl)c(Cl)c3)ccc2n1CCCN1CCCC1)c1ccc(Cl)cc1 | 16% | 57% (active) | -1 | 89% (active) | inactive | inactive | inactive | inactive
28 | NC1=NC(Cc2ccccc2)(c2ccncc2)C(=O)N1CCCc1ccccc1 (stereo not drawn) | 1% | 1% | 3 | 86% (active) | inactive | inactive | inactive | inactive
29 | Cc1cc(N[C@@H](Cc2ccccc2)C(=O)NCc2cccs2)nc(NCCc2ccccn2)n1 | 49% | -4% | -2 | 93% (active) | inactive | inactive | inactive | inactive
30 | O=C(/C=C/c1ccc(Cl)c(Cl)c1)NCC(CCCN1CCC(c2c[nH]c3ccccc23)CC1)c1ccccc1 (stereo not drawn) | 46% | 98% (active) | 3 | 100% (active) | inactive | inactive | inactive | inactive
31 | N#Cc1ccc(-c2ccc(C(=O)NCCCCN3CCC(c4nc5ccccc5[nH]4)CC3)cc2)cc1 | 13% | 43% | 4 | 92% (active) | inactive | inactive | inactive | inactive
32 | O=C(Nc1ccc(S(=O)(=O)N2CCCCC2)cc1)c1cc(-c2cc(Cl)ccc2O)n[nH]1 | 87% (active) | 36% | 0 | 97% (active) | inactive | inactive | inactive | inactive
33 | CC(C)N(Cc1cnc(N)c(C#N)n1)c1ccc(Cl)c(Cl)c1 | 63% (active) | -1% | -5 | 97% (active) | inactive | inactive | inactive | inactive
34 | CC(=O)Nc1nc(C(=O)Nc2cccc(-c3ccc4c(cnn4CC4CC4)c3)c2)cs1 | 67% (active) | 16% | 2 | 95% (active) | inactive | inactive | inactive | inactive
35 | Cc1ccccc1C1CCN(C2CCC(NC(=O)c3cc4cc(Cl)ccc4o3)CC2)CC1 (stereo not drawn) | 30% | 22% | -2 | 89% (active) | inactive | inactive | inactive | inactive
36 | CC(=O)N[C@H](C(=O)Nc1ccc(-c2ccc(-c3nc4ccc(C(F)(F)F)cc4[nH]3)s2)cc1)C(C)C | 61% (active) | 42% | 2 | 88% (active) | inactive | inactive | inactive | inactive

— PubChem BioAssay
